An excerpt weighted towards active compounds, which were near 21% of everything screened.
TDP1 cell CPT – qHTS for Inhibitors of human tyrosyl-DNA phosphodiesterase 1 (TDP1): qHTS in cells in presence of CPT. chicken DT40 Tdp1-/-;hTDP1 cells + 20 nM CPT, ATP luminescence, 48 h. Potency, µM (doses to about 46.2 µM), inactives show at the top dose activity change, negative = growth inhibition, most hits filed as inhibitors. 12% of 420,000 active. AID 686979, 2013; also: potency is read from the fitted curve at half-maximal effect; nearly all actives have a fitted effect of over 55% in size
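Chicken DT40 Tdp1-/- cells complemented with human TDP1, 400 cells/well, exposed to compounds plus 20 nM camptothecin for at least 48 h at 37 C; viability read as ATP content by CellTiter-Glo luminescence.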
RORg inh – qHTS for inhibitors of ROR gamma transcriptional activity | Nuclear receptor ROR-gamma (Mus musculus), P51450 | Drosophila S2 Gal4-RORgamma UAS-luciferase reporter, 20 h | Potency, µM (top dose mostly 53.6 µM), without a hit: top-dose activity change, negative = inhibition, usual class: inhibitors | 5.4% of 310,000 active; also: potency is read from the fitted curve at half-maximal effect; nearly all actives have a fitted effect of over 60% in size
Target sequence (P51450 whole entry, looked up, the tested form may be a part): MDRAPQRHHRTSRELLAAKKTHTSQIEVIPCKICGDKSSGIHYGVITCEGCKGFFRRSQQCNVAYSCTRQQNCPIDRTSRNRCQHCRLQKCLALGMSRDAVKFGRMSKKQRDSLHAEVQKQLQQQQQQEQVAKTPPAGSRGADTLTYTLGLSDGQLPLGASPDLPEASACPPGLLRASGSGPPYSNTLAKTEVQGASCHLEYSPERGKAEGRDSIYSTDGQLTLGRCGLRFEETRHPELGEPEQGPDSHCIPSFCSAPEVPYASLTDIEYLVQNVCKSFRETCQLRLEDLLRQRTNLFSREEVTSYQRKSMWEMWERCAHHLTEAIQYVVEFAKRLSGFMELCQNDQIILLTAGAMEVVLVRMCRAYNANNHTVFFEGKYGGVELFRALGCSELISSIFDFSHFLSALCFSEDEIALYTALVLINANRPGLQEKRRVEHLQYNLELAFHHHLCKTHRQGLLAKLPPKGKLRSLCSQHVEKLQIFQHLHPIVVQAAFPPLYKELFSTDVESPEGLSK
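Compounds are pin-transferred onto Drosophila Schneider cells expressing a copper-inducible Gal4–ROR gamma transactivation domain fusion. After 1 hr, copper sulfate is added to 700 uM final; luciferase is read 20 hr later.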
Gal4-VP16 FLuc – VP16 counterscreen qHTS for inhibitors of ROR gamma transcriptional activity | Drosophila S2 Gal4-VP16 UAS-luciferase, luminescence, 20 h | Potency, µM (top dose mostly 53.6 µM), for inactives: top-dose activity, negative = inhibition, usual class: inhibitors | 3.5% of 310,000 active;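 also: Gal4-VP16 expression switched on by copper sulfate through the metallothionein promoter; potency is read from the fitted curve at half-maximal effect; nearly all actives have a fitted effect of over 50% in size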
IL-1B inflam inh – qHTS for Inhibitors of Inflammasome Signaling: IL-1-beta AlphaLISA Primary Screen; activity change, % at 57.5 µM; 4.7% of 360,000 active; THP-1 LPS/ATP IL-1B secretion, AlphaLISA, 16 h; active compounds read low; in the data active = activity change below about -50%; inconclusive = mostly about -30% to -49%
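Secreted IL-1B measured by AlphaLISA bead assay after 16 h compound exposure of THP-1 cells; compounds (final up to 57.5 uM) added 1 h before LPS (250 ng/mL) and ATP (1.25 mM) stimulation; lower signal means less secretion.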
TDP1 cell noCPT – qHTS for Inhibitors of human tyrosyl-DNA phosphodiesterase 1 (TDP1): qHTS in cells in absence of CPT. DT40 Tdp1-/- hTDP1 cells, no CPT, ATP luminescence, 48 h. Potency, µM (series often up to 46.2 µM), inactives show top-dose activity change, negative = growth inhibition, actives largely listed as inhibitors. 15% of 420,000 active. AID 686978, 2013; also: potency is read from the fitted curve at half-maximal effect; nearly all actives have a fitted effect of over 55% in size
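Luminescent ATP content (CellTiter-Glo) served as the growth readout. Knockout chicken DT40 cells expressing human TDP1 were exposed to compounds without camptothecin for a minimum 48 hr at 37 °C.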
ELG1 DNA repair – qHTS screen for small molecules that inhibit ELG1-dependent DNA repair in human embryonic kidney (HEK293T) cells expressing luciferase-tagged ELG1; HEK293T ELG1-luciferase reporter, luminescence, 16 h; DNA damage induced by 5-fluorouridine; Potency, µM (titrated, usually from 46.1 µM), for inactives: top-dose activity change, negative = inhibition, hits mostly inhibitors; 2.3% of 330,000 active; AID 504467, 2011; also: potency is read from the fitted curve at half-maximal effect; nearly all actives have a fitted effect of over 55% in size
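HEK293T cells expressing luciferase-tagged ELG1 (2,000/well) received 5-Fluorouridine plus compound or DMSO for 16 hr at 37 °C. Luciferase was read by ONE-Glo luminescence after 30 min at room temperature.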
* = called active by the depositor; [ ] = dose if it differs, or a comment. Unless noted, calls follow the shape of the dose curve; as a rule, active = well fitted curve in the direction sought with a large enough effect; inconclusive = small, poorly fitted or top-dose-only effect, or another doubt; inactive = no such curve, though single readings can be large; an effect the other way counts as inactive or inconclusive. % is scaled to controls: 0 for no effect and ±100 for the full control effect.

How did CCn1c(=O)c(CCC(=O)N2CCN(c3ccccn3)CC2)c(C)c2c(C)nn(-c3cccc(C)c3)c21 do in these assays?
TDP1 cell CPT: 15µM*; RORg inh: 14%; Gal4-VP16 FLuc: 0%; IL-1B inflam inh: 10; TDP1 cell noCPT: inconclusive; ELG1 DNA repair: 6.5µM*

Results for COC(=O)c1c(NC(=S)NN2CCOCC2)sc2c1CCCC2 ?
TDP1 cell CPT: inconclusive; RORg inh: 1.3µM*; Gal4-VP16 FLuc: 4µM*; IL-1B inflam inh: -13; TDP1 cell noCPT: 15µM*; ELG1 DNA repair: -17%

What do the screens show for `O=C(N/N=C/c1cccs1)/C(=C/c1ccccc1)NC(=O)c1ccccc1`?
TDP1 cell CPT: 1%; RORg inh: 11µM*; Gal4-VP16 FLuc: inconclusive; IL-1B inflam inh: 0; TDP1 cell noCPT: -2%; ELG1 DNA repair: -5%

How did NCCC[C@@H](CC(=O)N[C@@H]1CCCC[C@H]1C(=O)N[C@H](CC(=O)N[C@@H](CCC(=O)O)CC(=O)O)Cc1ccccc1)NC(=O)C[C@H](Cc1c[nH]c2ccccc12)NC(=O)[C@@H]1CCCC[C@H]1N do in these assays?
RORg inh: 0%; Gal4-VP16 FLuc: -3%

What do the screens show for `O=C(c1cccc(S(=O)(=O)NCCOc2ccccc2)c1)N1CCN(c2ncccn2)CC1`?
TDP1 cell CPT: 26µM*; RORg inh: inconclusive; Gal4-VP16 FLuc: -20%; IL-1B inflam inh: 26; TDP1 cell noCPT: 23µM*; ELG1 DNA repair: 23µM*

Results for CCOC(=O)/C=c1\s/c(=C\c2c(OC)ccc3ccccc23)c(=O)n1CC(=O)NCC1CCCO1 (stereo not drawn) ?
TDP1 cell CPT: inconclusive; RORg inh: -8%; Gal4-VP16 FLuc: -1%; IL-1B inflam inh: 31; TDP1 cell noCPT: 21µM*; ELG1 DNA repair: inconclusive

Results for O=C(CN1C(=O)COc2ccc(S(=O)(=O)N3CCOCC3)cc21)Nc1cccc(Cl)c1 ?
TDP1 cell CPT: -16%; RORg inh: 1%; Gal4-VP16 FLuc: 2%; IL-1B inflam inh: -13; TDP1 cell noCPT: inconclusive; ELG1 DNA repair: 9%

Results for O=C(C1CC1)N1CCN(c2ccnc3cc(Cl)ccc23)CC1 ?
TDP1 cell CPT: inconclusive; RORg inh: 9%; Gal4-VP16 FLuc: 3%; IL-1B inflam inh: -8; TDP1 cell noCPT: inconclusive; ELG1 DNA repair: inconclusive

How did Cc1ccc(-c2n[nH]c(=S)n2/N=C/c2cccs2)cc1 do in these assays?
TDP1 cell CPT: -30%; RORg inh: 5µM*; Gal4-VP16 FLuc: 3.2µM*; IL-1B inflam inh: 20; TDP1 cell noCPT: inconclusive; ELG1 DNA repair: 18%

Results for Cc1cccc(NC(=O)c2cccc3c2-c2ccccc2C3=O)n1 ?
TDP1 cell CPT: inconclusive; RORg inh: 20%; Gal4-VP16 FLuc: 4%; IL-1B inflam inh: 5; TDP1 cell noCPT: 16µM*; ELG1 DNA repair: -11%

What do the screens show for `CCN(CC(=O)Nc1ccc(C)c(F)c1)CC(=O)NC(C)C`?
TDP1 cell CPT: -1%; RORg inh: -26%; Gal4-VP16 FLuc: 14%; IL-1B inflam inh: -4; TDP1 cell noCPT: -26%; ELG1 DNA repair: 16%

Results for OCC[C@H]1C[C@@H](O)[C@H](O)[C@]2(CCCCO2)O1 ?
TDP1 cell CPT: 14%; RORg inh: 12%; Gal4-VP16 FLuc: -10%; IL-1B inflam inh: 10; TDP1 cell noCPT: 4%; ELG1 DNA repair: 0%

Results for S=C(NCCc1ccccn1)NC1CCCCC1 ?
TDP1 cell CPT: -27%; RORg inh: 13µM*; Gal4-VP16 FLuc: -90%; IL-1B inflam inh: -22; TDP1 cell noCPT: 2%; ELG1 DNA repair: inconclusive

How did CCOC(=O)N1CCC(Nc2c(NCCCN3CCN(C4CCCCC4)CC3)c(=O)c2=O)CC1 do in these assays?
TDP1 cell CPT: -4%; RORg inh: -20%; Gal4-VP16 FLuc: -7%; IL-1B inflam inh: -5; TDP1 cell noCPT: -3%; ELG1 DNA repair: 3%

What do the screens show for `Cc1ccccc1CNC(=O)C(=O)NCC(c1ccco1)S(=O)(=O)c1ccccc1` (stereo not drawn)?
TDP1 cell CPT: -18%; TDP1 cell noCPT: inconclusive

How did Cc1ccc(OCC(O)CNCc2ccccc2)cc1C (stereo not drawn) do in these assays?
TDP1 cell CPT: inconclusive; RORg inh: -12%; Gal4-VP16 FLuc: -1%; IL-1B inflam inh: inconclusive; TDP1 cell noCPT: inconclusive; ELG1 DNA repair: 2%

What do the screens show for `O=C(CSc1nnc2scc(-c3ccc(Cl)cc3)n12)Nc1ccc(F)cc1`?
TDP1 cell CPT: -8%; TDP1 cell noCPT: -20%

How did CC(C)(C)OC(=O)N1CCN(C(=O)c2ncn3c2c(=O)[nH]c2ccccc23)CC1 do in these assays?
TDP1 cell CPT: 13%; IL-1B inflam inh: 16; TDP1 cell noCPT: 14%

Results for COc1ccccc1-c1cc(C(=O)N2CCc3ccccc3C2)c2ccccc2n1 ?
RORg inh: inconclusive; Gal4-VP16 FLuc: 6%; ELG1 DNA repair: 13µM*

How did Brc1ccc(COc2cccc3cccnc23)cc1 do in these assays?
TDP1 cell CPT: -17%; IL-1B inflam inh: -16; TDP1 cell noCPT: -11%

Results for Cc1cccc(N2C(S)=C(C#N)C(=O)NC2c2cccs2)c1 (stereo not drawn) ?
TDP1 cell CPT: 15µM*; RORg inh: inconclusive; Gal4-VP16 FLuc: inconclusive; IL-1B inflam inh: -6; TDP1 cell noCPT: 13µM*; ELG1 DNA repair: 15%

What do the screens show for `COc1ccc(-c2cc(C(=O)N3CCN(c4ccccc4O)CC3)c3ccccc3n2)cc1`?
TDP1 cell CPT: inconclusive; IL-1B inflam inh: inconclusive; TDP1 cell noCPT: inconclusive; ELG1 DNA repair: 20%

What do the screens show for `Cc1nc(C)c2c(=O)cc(-c3ccccc3)[nH]c2n1`?
TDP1 cell CPT: 4.5µM*; RORg inh: 2%; Gal4-VP16 FLuc: 1%; IL-1B inflam inh: 42; TDP1 cell noCPT: 5.6µM*; ELG1 DNA repair: -1%

What do the screens show for `C=CCCN(C(C)C(=O)OC)S(=O)(=O)c1ccccc1Br` (stereo not drawn)?
RORg inh: -23%; Gal4-VP16 FLuc: -4%

Results for COc1ccc(NC(=O)CSc2c3c(nc4ccccc24)CCC3)c(OC)c1 ?
TDP1 cell CPT: inconclusive; RORg inh: 27%; Gal4-VP16 FLuc: -1%; IL-1B inflam inh: 13; TDP1 cell noCPT: 21µM*; ELG1 DNA repair: inconclusive

Results for Cc1ccc(N=Nc2ccc(O)cc2)c(Br)c1 ?
TDP1 cell CPT: 4%; RORg inh: 2.8µM*; Gal4-VP16 FLuc: inconclusive; IL-1B inflam inh: -86*; TDP1 cell noCPT: 4%; ELG1 DNA repair: inconclusive
